Screening results deposited in PubChem BioAssay by National Center for Advancing Translational Sciences (NCATS).
Only some compounds are listed: those with a hit (about 2.4% of all), similar ones and a draw of the others.
POLH inh = DNA polymerase eta (human) inhibition; AID 588591; Q9Y253; hit rate 1.2% among 390,000; Potency, µM (top dose mostly 114 µM), without a hit: at the highest dose activity change, negative = inhibition, hits mostly inhibitors; recombinant Pol eta, fluorescent DNA replication assay; note: % is set by controls: 0 for no effect and ±100 for the full control effect
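Pol eta at 10 nM preincubated with compounds 15 min at room temperature; reaction started with fluorescent substrate (50 nM final) and read kinetically at 0 and 10 min.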
Pol kappa inh = DNA polymerase kappa (human) inhibition; purified Pol kappa, fluorescent DNA synthesis assay, 10 min; Potency, µM (top dose mostly 107 µM), for the others: at the top dose activity, negative = inhibition, actives largely listed as inhibitors; hit rate 0.53% among 400,000; note: % is set by controls: 0 for no effect and ±100 for the full control effect
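First, compounds were pin-transferred onto 10 nM Pol kappa. After 15 min at room temperature, substrate was added to 50 nM final. Fluorescence was then measured kinetically at 0 and 10 min.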
POLB inh = inhibitors of human DNA polymerase beta. Pol beta primer extension/strand displacement, fluorescence kinetic. hit rate 1.3% among 340,000. Potency, µM (top dose mostly 114 µM), for inactives: top-dose activity change, negative = inhibition, actives largely listed as inhibitors. AID 485314; note: % is set by controls: 0 for no effect and ±100 for the full control effect
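Values derive from four-parameter Hill fits of normalized kinetic data: reads at 0 and 10 min following addition of 50 nM substrate to 10 nM Pol beta preincubated 15 min with compound.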
WRN helicase inh = WRN helicase (human) inhibition; AID 651768; hit rate 0.46% among 360,000; Q14191; WRN helicase unwinding, fluorescent forked duplex, kinetic; Potency, µM (top dose mostly 114 µM), for the others: at the highest dose activity change, negative = inhibition, actives largely listed as inhibitors; note: % is set by controls: 0 for no effect and ±100 for the full control effect; nearly all actives have a fitted effect of over 55% in size
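Screening of the MLSMR collection measured strand separation of a quenched forked DNA duplex (100 nM) by 20 nM WRN with 2 mM ATP, all final. Compounds were preincubated with enzyme 15 min at room temperature.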
FEN1 inhibitor = inhibitors of human flap endonuclease 1; Recombinant FEN1 flap cleavage, fluorescence, 15 min; hit rate 0.35% among 390,000; AID 588795; Potency, µM (highest dose often 114 µM), without a hit: at the top dose activity change, negative = inhibition, hits mostly inhibitors; P39748; note: % is set by controls: 0 for no effect and ±100 for the full control effect; nearly all actives have a fitted effect of over 65% in size
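FEN1 at 10 nM preincubated with compounds 15 min at room temperature, then flap DNA substrate added at 50 nM final. Signal read at 0 and 15 min; concentration-response fitted with four-parameter Hill equation.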
POLI inh = DNA polymerase iota (human) inhibition; Q9UNA4; Pol iota fluorescent replication assay, 10 min; Potency, µM (titrated, usually from 115 µM), for inactives: top-dose activity, negative = inhibition, most hits filed as inhibitors; hit rate 1% among 390,000
Target sequence (Q9UNA4 whole entry, looked up): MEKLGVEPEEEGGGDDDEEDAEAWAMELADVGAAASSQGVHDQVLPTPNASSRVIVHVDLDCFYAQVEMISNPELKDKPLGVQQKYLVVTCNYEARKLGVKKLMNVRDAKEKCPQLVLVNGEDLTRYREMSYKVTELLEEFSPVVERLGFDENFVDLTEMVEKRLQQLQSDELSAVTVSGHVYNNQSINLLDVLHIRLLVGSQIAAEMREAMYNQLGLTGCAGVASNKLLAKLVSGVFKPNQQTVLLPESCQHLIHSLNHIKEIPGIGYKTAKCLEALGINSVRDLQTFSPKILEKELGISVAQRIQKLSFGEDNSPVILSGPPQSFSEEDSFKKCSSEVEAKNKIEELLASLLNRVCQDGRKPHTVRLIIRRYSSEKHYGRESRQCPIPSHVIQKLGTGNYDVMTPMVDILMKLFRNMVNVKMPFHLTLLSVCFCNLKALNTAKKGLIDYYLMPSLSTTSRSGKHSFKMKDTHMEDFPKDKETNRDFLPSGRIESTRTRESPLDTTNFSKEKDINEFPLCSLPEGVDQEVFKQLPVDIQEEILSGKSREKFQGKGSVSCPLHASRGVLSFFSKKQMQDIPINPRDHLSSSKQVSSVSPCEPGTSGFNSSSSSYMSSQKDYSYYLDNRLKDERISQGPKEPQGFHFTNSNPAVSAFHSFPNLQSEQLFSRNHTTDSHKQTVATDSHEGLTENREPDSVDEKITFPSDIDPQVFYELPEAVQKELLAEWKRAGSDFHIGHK
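Fluorescent replication assay read twice, at 0 min and 10 min after adding 50 nM (final) substrate. Enzyme (10 nM) and compounds were first incubated 15 min at room temperature; enzyme-free buffer wells were negative controls.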
Numbers without * were called inactive; ? = inconclusive; nt = no result given; ! = repeats disagree; [ ] = remark or other dose. Calls come from the whole dose curve; as a rule, active = well fitted curve in the direction sought with a large enough effect; inconclusive = small, poorly fitted or top-dose-only effect, or another doubt; inactive = no such curve, though single readings can be large; an effect the other way counts as inactive or inconclusive. Potency is the fitted concentration of half-maximal effect.

SMILES	POLH inh	Pol kappa inh	POLB inh	WRN helicase inh	FEN1 inhibitor	POLI inh
CCCn1c(CCC(=O)O)ccc1-c1ccc(OC)cc1	?	-4%[60.1 µM]	25µM*	-27%	-4%	6%
COc1cc(C(c2c(C)[nH][nH]c2=O)c2c(C)[nH][nH]c2=O)cc(OC)c1OC	-17%	-6%	20%	-9%	-9%	8.9µM*
COc1ccc(OC)c2sc(NC(=O)c3cccc(N4C(=O)CCC4=O)c3)nc12	?	-21%	?	?	?	28µM*
N#Cc1c(C(F)(F)F)cc(-c2cccs2)nc1SCC(=O)Nc1ccc(Cl)cc1	-15%	-11%	23%	nt	-6%	10%
Cc1c(NC(=O)c2ccc3nsnc3c2)cccc1[N+](=O)[O-]	2%	?	15%	-2%	-16%	25µM*
O=C(COC(=O)Cc1c(Cl)cccc1Cl)NCc1ccco1	35µM*	?	nt	-8%[11.6 µM]	14%	45µM*
CCc1nnc(SCC(=O)Nc2cc(Cl)c(OC)cc2OC)c2cc3oc(C)cc3n12	-21%	-8%	7%	nt	-7%	33%
Cc1ccc(N2C(=O)c3cccc4c(N)ccc(c34)C2=O)c2cccnc12	?	?	?	?	?	79µM*
O=C(O)CCc1ccc(-c2cccs2)n1NC(=O)c1ccc(O)cc1	89µM*	?	?	-17%[57.1 µM]	-2%	?
COc1cc(OC)c(Nc2nc3ccccc3c3nncn23)cc1Cl	-2%	0%	16%	nt	2%	52%
Cc1cc(=O)[nH]c(N/N=C/c2ccco2)n1	-5%	-6%	-16%	-11%	8%	12%
Cc1ccc(NC(=O)C2CCN(C(=O)c3cnn(-c4ccccc4)c3-n3cccc3)CC2)cc1	-18%	-5%	-2%	nt	2%	10%
O=C(Cc1ccc(Cl)cc1)Nc1cccc(C(=O)Nc2ccccc2C(=O)O)c1	?	-30%	6%	89µM*	0%	79%
Cc1ccc(C(=O)OCC(=O)Nc2c(Cl)cc(S(N)(=O)=O)cc2Cl)o1	4%	?	?	-4%[11.6 µM]	-12%	71µM*
Cc1ccc(C(=O)COC(=O)COc2ccccc2[N+](=O)[O-])s1	?	-16%	nt	-4%	15%	-7%
CC(=O)c1c(C)oc2ccc(NS(=O)(=O)c3ccc(O)c(C(=O)O)c3)cc12	25µM*	-29%	?	-25%[57.1 µM]	-4%	?
NC(=O)CC(NC(=O)c1ccccc1)c1ccc(NCCCN2CCCC2=O)c([N+](=O)[O-])c1 (configuration not stated)	4%	-6%	79µM*	-14%	5%	?
Cc1ccc(S(=O)(=O)NN2C(=O)/C(=C/c3ccc(C(=O)O)cc3)SC2=S)cc1	-23%	?	16%	-35%	50µM*	13µM*
Cc1ccc(C2NC(=S)N3C(c4ccc(C)cc4)NC(=S)N23)cc1 (configuration not stated)	-10%	nt	nt	-2%	nt	nt
C=C(C)C1CCC2(C(=O)O)CCC3(C)C(CCC4C5(C)C(C=O)C(O)C(C)(C)C5CCC43C)C12 (configuration not stated)	79µM*	-15%	0%	-4%[11.6 µM]	-5%	-25%
CN1CCN(CCCNc2nc3ccccc3c3nc(-c4ccccc4)nn23)CC1	9%	-2%	nt	2%	?	18%
COc1ccc2c(c1)CCc1c(C(=O)Nc3ccc(F)c(Cl)c3)noc1-2	0%	12%	24%	nt	5%	-3%
C=C1CCC(C)C(C)(CCC2=CCOC2=O)C/C=C\C=C/1C(=O)O (configuration not stated)	28µM*	?	2%	-15%	-4%	?
COc1cc(/C=C2/C(=N)N3OC(C)=CC3=NC2=O)ccc1OC(=O)c1ccco1	3%	-19%	-12%	-8%[57.1 µM]	-5%	25%
COc1cc(C(Nc2ccccn2)c2ccc3ccc(C)nc3c2O)cc(OC)c1O (configuration not stated)	-17%	-15%	6%	32µM*	-20%	12%
SMILES	POLH inh	Pol kappa inh	POLB inh	WRN helicase inh	FEN1 inhibitor	POLI inh
Cc1cc(N)c2ccccc2[n+]1CCCCCCCCCC[n+]1c(C)cc(N)c2ccccc21	-11%[57.1 µM]	?	32µM*	nt	nt	?
Cc1ccc(-c2nn(-c3ccccc3)cc2C(=O)O)o1	nt	nt	16µM*	nt	nt	nt
CCOc1cc(Br)cc(C(c2c(C(=O)O)[nH]c3ccccc23)c2c(C(=O)O)[nH]c3ccccc23)c1O	79µM*	?	?	2%[11.6 µM]	?	-16%
CS/C(=N\S(=O)(=O)c1cccs1)NC(=O)CSc1nc2ccccc2s1	50µM*	-26%	?	?	?	?
CS(=O)(=O)N1N=C(c2ccccc2)CC1c1ccc2c(c1)OCO2 (configuration not stated)	32µM*	-6%	?	?	5%	-1%
Cc1ccc(C)c(N/C(N)=N/c2nc(C)cc(C)n2)c1	-11%	3%	42%	45%	50µM*	22%
COCCCn1c(SCc2ccccc2F)nc2c(sc3ccccc32)c1=O	-11%	2%[60.1 µM]	6%	nt	8%	23%
CC1CCN(c2oc(-c3ccc(OCc4ccccc4Cl)cc3)nc2C#N)CC1	nt	-7%	nt	nt	-11%	17%
O=C(O[C@H]1[C@H](Cc2ccccc2)NS(=O)(=O)[C@H]2CC3C=C[C@]12O3)c1ccc(Br)cc1	nt	-16%	nt	nt	-14%	-2%
COc1cc(C(c2c(C)[nH][nH]c2=O)c2c(C)[nH][nH]c2=O)cc(Cl)c1O	-9%	2%	3%	4%	-19%	0%
CCn1ccc2cc(S(=O)(=O)N3CCCN(C(=O)NCCOC)CC3)ccc21	-19%	3%[60.1 µM]	-14%	nt	-1%	4%
Cc1nn2c(=O)cc(COC(=O)c3cccc(NC(=O)c4ccc(F)cc4)c3)nc2s1	-1%	-3%[60.1 µM]	13%	nt	-4%	-13%
